Tb PYK inh: qHTS of Trypanosoma Brucei Inhibitors; pyruvate kinase (Trypanosoma brucei), Q57TT1; AID 624173, 2012; TbPYK enzyme, Kinase-Glo Plus ATP luminescence, 45 min; Potency, µM (titrated, usually from 76.8 µM), for the others: at the highest dose activity, negative = inhibition, usual class: inhibitors; 0.12% of 410,000 active; note: potency is the fitted concentration of half-maximal effect; % is set by controls: 0 for no effect and ±100 for the full control effect; nearly all actives have a fitted effect of over 50% in size
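Activity of T. brucei pyruvate kinase was followed by Kinase-Glo Plus luminescence after the enzyme reacted 45 min at room temperature with 130 uM ADP (final) and substrate. Test compounds were added before ADP at multiple concentrations.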
Sm TGR inh: qHTS Assay for the Inhibitors of Schistosoma Mansoni Peroxiredoxins; Schistosoma mansoni thioredoxin glutathione reductase (TGR), Q962Y6; purified TGR, DTNB reduction, TNB absorbance 405 nm; Potency, µM (top dose mostly 114 µM), for inactives: at the highest dose activity change, negative = inhibition, hits mostly inhibitors; 3% of 360,000 active; note: potency is the fitted concentration of half-maximal effect; % is set by controls: 0 for no effect and ±100 for the full control effect; nearly all actives have a fitted effect of over 60% in size
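TGR 20 nM + NADPH 100 uM (dispensed conc.), cpd preinc 15 min RT; start with NADPH (500 uM addition) then DTNB (15 mM addition). Kinetic TNB absorbance, 405 nm filter. Four-parameter Hill fit across titration.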
FBPA Giardia inh: qHTS Assay for Inhibitors of Fructose-1,6-bisphosphate Aldolase from Giardia Lamblia. A8B2U2. purified Giardia FBPA. 0.71% of 290,000 active. Potency, µM (doses to about 59.6 µM), without a hit: at the highest dose activity, negative = inhibition, most hits filed as inhibitors; note: potency is the fitted concentration of half-maximal effect; % is set by controls: 0 for no effect and ±100 for the full control effect; nearly all actives have a fitted effect of over 55% in size
Target sequence (A8B2U2 whole entry, looked up): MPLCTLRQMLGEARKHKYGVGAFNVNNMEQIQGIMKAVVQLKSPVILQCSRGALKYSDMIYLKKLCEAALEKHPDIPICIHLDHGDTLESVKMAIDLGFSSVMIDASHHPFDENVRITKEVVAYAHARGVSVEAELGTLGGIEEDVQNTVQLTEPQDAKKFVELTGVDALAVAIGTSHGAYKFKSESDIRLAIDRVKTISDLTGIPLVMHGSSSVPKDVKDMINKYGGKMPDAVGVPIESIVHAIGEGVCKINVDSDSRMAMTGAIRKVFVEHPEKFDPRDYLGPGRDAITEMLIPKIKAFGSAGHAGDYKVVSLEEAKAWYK
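40 nM FBPA preincubated 10 min at RT with compound (up to 57.5 uM final), then substrate plus GAPDH/TPI/NAD/arsenate coupling and diaphorase/resazurin added. Fluorescence read after 20 min at RT, 525/598 nm.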
Shiga inhibitor: A qHTS for Small Molecule Inhibitors of Shiga Toxin; Vero cells, Shiga toxin protein synthesis inhibition reporter; inhibition, % at 38.7 µM; 9.2% of 290,000 active; AID 2315, 2010; in the data active = inhibition mostly above about 28%, no sharp cut-off; inactive = mostly below about 43%; note: 0% is about no effect
LmPK inh: qHTS Assay for Inhibitors of Leishmania Mexicana Pyruvate Kinase (LmPK). 0.37% of 290,000 active. AID 1721, 2009. Q27686. purified LmPK, Kinase-Glo ATP luminescence, 1 h. Potency, µM (series often up to 57.5 µM), for the others: top-dose activity change, negative = inhibition, most hits filed as inhibitors; note: potency is the fitted concentration of half-maximal effect; % is set by controls: 0 for no effect and ±100 for the full control effect
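In 50 mM imidazole pH 7.2 with 7 mM MgCl2, LmPK (0.1 nM) turned over PEP (0.5 mM) and ADP (0.1 mM) for 1 h at room temperature. Luciferase read-out of ATP.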
Cycloheximide cs: Cycloheximide Counterscreen for Small Molecule Inhibitors of Shiga Toxin; 12% of 300,000 active; max response, %; AID 2314, 2010; cell reporter, cycloheximide protein synthesis inhibition counterscreen; in the data active = max response mostly above about 13%, no sharp cut-off; inactive = mostly below about 14%; note: read at 38.3 µM for the half of the compounds with a filed dose; 0% is about no effect
Numbers without * were called inactive; u = inconclusive; x = no result given; [ ] = another dose, or the depositor's remark. The entries come from a sample that favours hits as a whole. Unless noted, calls come from the whole dose curve; as a rule, active = well fitted curve in the direction sought with a large enough effect; inconclusive = small, poorly fitted or top-dose-only effect, or another doubt; inactive = no such curve, though single readings can be large; an effect the other way counts as inactive or inconclusive.

SMILES	Tb PYK inh	Sm TGR inh	FBPA Giardia inh	Shiga inhibitor	LmPK inh	Cycloheximide cs
CCCC(=O)NC(=S)NNC(=O)c1ccc([N+](=O)[O-])cc1	-24%	-20%	u	-13	-14%	-3
CCN(CC)c1ccc(C(=O)NCc2nc3cccnc3n2Cc2ccc(C)cc2)cc1	-8%	-2%	x	x	x	x
Cc1ccc2[nH]c3c(N4CCN(Cc5ccccc5)CC4)ncnc3c2c1	5%	-2%	-1%	20	7%	9
O=C(Cc1ccc(Br)cc1)Nc1ccc2[nH]ncc2c1	2%	-7%	-3%	x	1%	-1
CCc1ccc(OCC(=O)Nc2ccc(Cl)c(-c3nc4ncccc4o3)c2)cc1	6%	-4%	x	x	x	x
CCN(c1ccccc1C)S(=O)(=O)c1nnc(NC(=O)c2ccc(OC)c(OC)c2)s1	-5%	-4%	x	x	x	x
COc1ccccc1C(=O)Nc1cccc2cccnc12	-1%	u	-8%	42	0%	39*
O=C(c1ccc(F)cc1)c1cnc(Nc2ccccc2)s1	3%	9%	7%	75*	6%	23*
COc1ccc2nc(NC(=O)CNS(=O)(=O)c3cccs3)sc2c1	-5%	-6%	4%	10	6%	12
Cc1cc(NC(=O)CSc2nc(-c3cccs3)nc3ccccc23)no1	1%	-9%	x	x	x	x
Nc1c(C(=O)N2CCCC2)sc2nc(-c3ccccc3)ccc12	-7%	7%	-4%	75*	1%	39*
CC1CCCCC1N(C)C1CCN(C(=O)CNC(=O)/C=C/c2cccc(Cl)c2)CC1 (centres undefined)	3%	35µM*	3%	-5	-3%	-2
O=C(NCCc1ccccc1)c1ccccc1NC(=O)C1CCCCC1C(=O)O (centres undefined)	x	x	7%	56*	0%	29*
CC(=O)N1CCC2(CCCN(Cc3cc(C(F)(F)F)cc(C(F)(F)F)c3)C2)CC1	0%	x	6%	x	x	x
CC(C)NCC(O)c1ccc(N)c(C#N)c1 (centres undefined)	-1%	x	x	x	x	x
C=CCn1c(N)cc(=O)nc1SCC(=O)N1CCN(c2ccc(F)cc2)CC1	-23%	28µM*	-3%	-1	0%	-3
COCCNC(=O)C(c1cccnc1)N(Cc1ccccc1)C(=O)Cn1nnc2ccccc21 (centres undefined)	1%	1%	0%	94*	-13%	29*
CC1(C)Cc2c(c(-c3ccco3)[nH]c(=O)c2C#N)CS1	-4%	32µM*	18µM*	-2	5%	1
CCc1ccc(CN(Cc2ccco2)c2cnc(S(C)(=O)=O)nc2C(=O)Nc2c(C)cccc2C)cc1	-2%	-1%	x	x	x	x
COc1ccc(-c2cn3nc(SCC(=O)Nc4cccc(C)c4C)ccc3n2)cc1	-1%	25%	x	x	x	x
COc1ccccc1C(=O)NNC(=O)c1cccc(F)c1	-3%	9%	-11%	88*	u	51*
N#C/C(=C\c1cccc(OCC(=O)O)c1)c1nc2ccccc2[nH]1	0%	-6%	u	36	-1%	25*
COc1cc2c(C(=O)N3CCN(c4ccc(F)cc4)CC3)cn(CC(C)C)c(=O)c2cc1OC	3%	-6%	x	x	x	x
CCOc1ccc(-c2nnc(N(CC)C(=O)C3CCC3)s2)cc1	-7%	9%	-5%	53*	0%	28*
COC(=O)C1C(=O)C=C(Nc2ccc(F)cc2F)CC1c1ccccc1 (centres undefined)	-6%	0%	13%	55	2%	21*
O=C(Nc1cccc(Cl)c1)ON=C1c2ccccc2-c2ccccc21	-2%	1%	-5%	41	2%	24
COc1ccc(NC(=O)c2cccn(CC=C(C)C)c2=O)cc1	-3%	-3%	3%	58*	8%	40*
Nn1c(SCC(=O)Nc2ccc(F)cc2F)nnc1-c1cccnc1	8%	-14%	1%	42	-16%	25*
O=S(=O)(c1ccc(Cl)s1)N1CCc2ccccc2C1	-20%	-8%	6%	25	-1%	-6
COc1ccc(NC(=O)c2cc(Cl)ccc2Cl)c([N+](=O)[O-])c1	1%	-1%	-1%	-6	2%	-3

Compound activity deposited in PubChem BioAssay by National Center for Advancing Translational Sciences (NCATS).
